From ChEMBL document CHEMBL4513216, “Probing the Open Global Health Chemical Diversity Library for Multistage-Active Starting Points for Next-Generation Antimalarials” (ACS Infect Dis, 2020) come the findings set out here.

About 8,600 (12%) of roughly 69,000 compounds showed an effect of 50% or more. Only a selection was taken, and strong results are over-represented in it overall.

The test deals with Plasmodium berghei. The experiment in a line: Screen against P. berghei liver stage (PbLuc), transformed with Luciferase, at 10uM. The class given is functional, HepG2. The following applies: tested at 10 uM.
Consider `Cc1ccc(OCCn2cnc3oc(C)c(C(=O)O)c3c2=O)cc1`, for which the INHIBITION was determined as -1.04%.
Next, `Cn1cc(C2CCCN2C(=O)COCCOc2ccccc2)cn1` (stereo unspecified): 44.1%.
With `Cc1ncc2c(n1)CN(CC(O)COc1ccc(C#N)cc1)CC2` (stereo unspecified), the INHIBITION amounted to -78%.
Next, `COc1ccc(-c2csc(N)c2C#N)cc1`: 40.9%.
Next, `CC(C)n1cnc2c1C(C(=O)N(C)C)N(Cc1ccccc1)CC2` (stereo unspecified): 4.61%; `CC(C)N1CCCC(C(=O)N(C)CCCc2cnn(C)c2)C1` (stereo unspecified): 51%.
Next, `CC1(C(=O)NCc2cccc(C(F)(F)F)c2)CCOCC1`: 15.9%; `COc1ccc([C@@H]2CN(Cc3cccnc3N)C[C@H]2NC(C)=O)cc1`: 23.9%.
In the case of `Cc1cc(NC(=O)CN2CCCC2c2c(C)nn(C)c2C)on1` (stereo unspecified), the INHIBITION is reported as 5.03%.
On to `CCOc1nnc(CN2CCC(c3cc4ccccc4[nH]3)CC2)s1`, for which the INHIBITION was -14.2%.
The value for `COc1ccc(C(=O)NCCCn2ccnc2)c(OC)n1` was 26.6%.
Regarding `Cc1sc2nc(CCN)nc(N3CC(N4CCCCC4)C3)c2c1C`, the INHIBITION was 86.9%.
Next, `O=C1N(CC2CCC2)CCCC12CCN(S(=O)(=O)c1cccnc1)C2` (stereo unspecified): -21.8%; `CCNC(=O)C1(Cc2cc(-c3ccccc3)no2)CCCN(C(C)=O)C1` (stereo unspecified): 42.5%.
`COc1ccc(CN2CCC3(CC2)NC(=O)CC3c2cnn(C)c2)cc1` (stereo unspecified): the INHIBITION was 12.6%.
Next, `Cc1nc(N2CCCN(c3ncccn3)CC2)c2cnn(C)c2n1`: -9.29%; `CCn1ccnc1CN1CCN(Cc2cccc(C#N)c2)CC1`: 68.8%; `CCN(CCNS(=O)(=O)N1CCOCC1)C(=O)OC(C)(C)C`: 41.3%.
Next, `CC(NCc1cccs1)c1ccc(OCc2nccn2C)cc1` (stereo unspecified): 63.8%.
The value for `CCNS(=O)(=O)c1ccc(C)c(C(=O)N(C)Cc2ccccc2C)c1` was 67.3%; that for `COc1cc(NC(=O)N2CCCC2c2ccco2)cc(OC)c1` (stereo unspecified) was 45.5%.
As to `CN1Cc2c(C(=O)NC3CCCCC3)ncn2-c2ccccc2S1(=O)=O`, the INHIBITION is given as 43.4%.
Next, `c1cc(CCNc2ncc(-c3cnccn3)c(C3CC3)n2)ccn1`: 28.5%; `Cn1c2c(c(=O)c3ccccc31)CCC(C)(C)O2`: -27.3%.
The value for `O=c1cc(N2CCCC2)cnn1CCc1cccc(F)c1` was 52.6%.
Next, `CCCC(=O)N1CCCC(c2cc3cccnc3c(O)n2)C1` (stereo unspecified): 25.8%.
Turning to `Cc1noc(C2CCCN(C(=O)c3cc(Cl)c(Cl)n3C)C2)n1` (stereo unspecified), the INHIBITION was found to be 51.4%.
Next, `Cc1ccc2nc(CSCC(=O)Nc3nnc(C(C)C)s3)cc(=O)n2c1`: 50.2%.
Take `O=C(C1CCC1)N1C[C@H]2CC[C@@H](C1)N(S(=O)(=O)c1ccccc1)C2`: the INHIBITION was -49.3%.
Next, `O=C(c1cncc(NCC2COc3ccccc3C2)n1)N1CCCC1` (stereo unspecified): 33.7%; `CC(NCc1cccc2c1OCCO2)c1cc2c(cc1Br)OCCO2` (stereo unspecified): 4.15%; `COCc1ncc(CN(Cc2ccncc2)Cc2ccc(C)s2)cn1`: 61.9%.
As to `C[C@]1(O)CN(Cc2ncc[nH]2)CC[C@@H]1Oc1cccc(F)c1`, the INHIBITION was 61.9%.
Next, `CCCc1noc(CCC(=O)N2CCCC2c2cccc(OC)c2)n1` (stereo unspecified): -34%; `CCc1ccc2c(c1)C(CCNC(=O)CSC(F)(F)F)C(=O)N2` (stereo unspecified): 40.6%; `Cc1nn(C)c(C)c1NC(=O)c1cccc(CN2CCS(=O)(=O)CC2)c1`: 44.4%.
Next, `COCC1CC2(CCN(C(N)=O)CC2)CN1Cc1csc(C)n1` (stereo unspecified): 41%; `Cc1ccc(S(=O)(=O)N[C@H](CO)C(C)C)cc1N(C)C`: 6.94%.
The value for `Cc1cccnc1NCCNc1cc(C(C)C)nc2ccnn12` was 43.9%.
As to `CN(C)CCn1c2c(ccc1=O)CC(NCc1cnn(C)c1)CC2` (stereo unspecified), the INHIBITION is recorded as 31.2%.
For `CCC(O)CN1CCN(C(=O)c2cccc3[nH]ncc23)CC1` (stereo unspecified), the INHIBITION was determined as -29.8%.
In the case of `CC(NC(=O)NCc1ccoc1)c1ccc2c(c1)CCC(=O)N2` (stereo unspecified), the INHIBITION is 36.4%.
For the compound `O=C(NC1CC1)N1CCc2ccc(=O)n(Cc3cccnc3)c2CC1`, the INHIBITION was 45.2%.
The value for `Cc1cccc(CN2CCC(c3nnsc3S(C)(=O)=O)CC2)n1` was 30.8%; that for `Cc1cc(C)n(-c2ccc(N3CCCSCC3)nc2)n1` was 25.8%.
On to `Cn1ccnc1CN1CCOC(Cn2cccn2)C1` (stereo unspecified), for which the INHIBITION is on record as 7.08%.
For the compound `Cc1ncsc1C(=O)NC1CCN(CCC(N)=O)CC1`, the INHIBITION was determined as 24%.
Take `O=C(NC1CC1)C1(Cc2cc(-c3ccc(F)cc3F)no2)CCOCC1`: the INHIBITION came out at 31.6%.
The value for `CC(=O)NCC(=O)N1CCc2[nH]c(-c3ccccc3)nc2C1` was 43%; that for `CC(=O)NC1CCCN(Cc2ccn(C)c(=O)c2)C1` (stereo unspecified) was -4.4825%; that for `Cc1sc2nc(C(F)(F)F)nc(N3CCCN(C)CC3)c2c1C` was 53.9%.
